Laboratory results as given in PubChem BioAssay AID602125 (The Scripps Research Institute Molecular Screening Center, 2011).
Out of some 1,300 compounds screened, about 110 (8.5%) were called active. Rule as the data show it: active = inhibition above about 6.5%; inactive = the rest. A selection follows.

Assay: quenching of GFP signal – biochemical, fluorescence, artefact control for Rin1-Abl interaction inhibitor project (AID 602125);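 also: ABL1-eGFP fusion protein alone without its partner RIN1-SBP; 0% = protein with vehicle and 100% = wells lacking protein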
Conditions: inhibitors/quenchers counterscreen, at 6.75 µM, hits give high values

SMILES | inhibition
O=c1ccc2c(-c3ccccc3S(=O)(=O)O)c3ccc(O)c(O)c3oc-2c1O | 60.6% (active)
CCOC(=O)N1CCC(c2cc(=O)n(-c3ccccc3)[nH]2)CC1 | -3.53% (inactive)
CN(CC(=O)Nc1ccc(F)cc1)CC(=O)Nc1ccc(Cl)c(S(=O)(=O)N2CCOCC2)c1 | -1.92% (inactive)
O=C(COc1ccc(S(=O)(=O)NCCc2ccccc2)cc1)N1CCCC1 | -1.34% (inactive)
Oc1cccc2cc(-c3ccncc3)cnc12 | 11.6% (active)
Cc1ccc(-n2c(SCC(=O)NCc3ccc4c(c3)OCO4)nnc2-c2cccnc2)c(C)c1 | 0.57% (inactive)
COc1cc(C(=S)N2CCOCC2)ccc1O | -0.21% (inactive)
Cc1nn(-c2ncc(C(F)(F)F)cc2Cl)c(=O)n1-c1ccccc1 | -0.58% (inactive)
NC1=CC(=O)C(=O)c2cccnc21 | 8.89% (active)
OC[C@@H]1CN(Cc2ccc(Cl)cc2)C[C@H](n2cnc3c(NCc4ccncc4)ncnc32)O1 | 0.89% (inactive)
CCc1ccc(CN(C)C(C)C(=O)Nc2ccc(S(=O)(=O)N3CCCC3)cc2)cc1 (stereo not given) | -0.29% (inactive)
Cc1cc2ccccc2n1CCNC(=O)COc1ccc2ccccc2c1 | 0.81% (inactive)
C=C1c2c(Cl)ccc(O)c2C(O)=C2C(=O)[C@]3(O)C(O)=C(C(N)=O)C(=O)[C@@H](N(C)C)[C@@H]3[C@@H](O)C12 (stereo not given in full) | 14.2% (active)
Cc1ccc(C(NC(=O)C2CCN(CCOc3ccc(Cl)cc3Cl)CC2)c2ccccn2)cc1 (stereo not given) | -1.38% (inactive)
Oc1c(CN2CCN(c3ccc(F)cc3)CC2)cc(Cl)c2cccnc12 | 1.29% (inactive)
CCOC(=O)CN(C(=O)COc1nc(C)cc(C)c1C#N)c1ccc(Cl)cc1 | -1.77% (inactive)
O=C(CNCc1ccco1)Nc1cc(S(=O)(=O)N2CCOCC2)ccc1N1CCCC1 | 2.49% (inactive)
O=C(NNc1c2ccccc2nc2ccccc12)c1cc2ccccc2cc1O | 2.7% (inactive)
COCCNC(=O)Nc1ccc2nc(-c3ccco3)c(-c3ccco3)nc2c1 | 15.8% (active)
CC(=O)NC(c1cccs1)c1cc(Br)c2cccnc2c1O (stereo not given) | 4.24% (inactive)
C=CCn1c2ccccc2c2nnc(SCc3[nH]c(=O)[nH]c3C(=O)CCCCC(=O)OCC)nc21 | 0.3% (inactive)
CC(=O)Nc1ccc(CN2CCC(Oc3ccc(C(=O)N4CCCC4)cc3)CC2)cc1 | -0.82% (inactive)
Cc1ccccc1CN1C[C@@H]2C[C@@H](c3ccc4nsnc4c3)N3CCC[C@@]23C1=O | 0.34% (inactive)
Cc1cccc(N(C)C(=O)CN2C(=O)COc3ccc(S(=O)(=O)N4CCCCCC4)cc32)c1 | -2.16% (inactive)
Cc1ccccc1C(=O)N1CCC(C(=O)Nc2ccc(S(=O)(=O)N(C)C(C)C)cc2)CC1 | 0.2% (inactive)
NS(=O)(=O)c1ccc(CCNC(=O)Nc2ccc(Cl)cc2)cc1 | 2.08% (inactive)
O=c1cc(CO)oc(CN2CCC(Cc3ccccc3)CC2)c1O | 0.68% (inactive)
Nc1nc2n(n1)C(c1ccco1)CC(c1ccc(Cl)c(Cl)c1)N2 (stereo not given) | -3.07% (inactive)

SMILES | inhibition
CSc1ncnc2c1ncn2CC(=O)C1CCC2C3CCC4=CC(=O)CCC4(C)C3CCC12C (stereo not given) | 0.43% (inactive)
CN(Cc1c(F)cccc1Cl)C(=O)CNC(=O)c1ccc2c(c1)OCO2 | 0% (inactive)
CC(OC(=O)c1ccccc1NCCO)C(=O)Nc1ccnn1C(C)C (stereo not given) | 0.13% (inactive)
CC(C)CNS(=O)(=O)c1ccc(C(=O)Nc2ccc3c(c2)OCO3)cc1 | -1.46% (inactive)
CN(C(=O)c1ccc(NC(=O)Cc2cccc(NC(=O)C3CCN(C(=O)c4ccccc4)CC3)c2)cc1)C1CC1 | -0.72% (inactive)
CCOc1ccc(CNC(=O)C2CCCN(c3nnc(C)c4c(C)n(-c5ccccc5)nc34)C2)cc1 (stereo not given) | -0.63% (inactive)
CCCn1c(N)c(C(=O)CSc2nnc(-c3cccnc3)n2-c2ccc(C)cc2C)c(=O)[nH]c1=O | -2.86% (inactive)
O=C(CC1SCCNC1=O)Nc1ccc(Cl)cc1 (stereo not given) | 0.84% (inactive)
COc1ccc(CNC(=O)c2cc(C(=O)C3CC3)c[nH]2)cc1 | 0% (inactive)
CN(C)c1ccc(N/C=C/C(=O)C(F)(F)F)cc1 | 0.06% (inactive)
Cc1c(CC(=O)N2CCN(C(=O)C3COc4ccccc4O3)CC2)c(=O)oc2c(O)c(O)ccc12 (stereo not given) | 21.4% (active)
O=C(Nc1ccc(OC(F)(F)F)cc1)c1ccc2c(c1)no[n+]2[O-] | 0.62% (inactive)
Nc1cc(=O)c2[nH]cnc2[nH]1 | 0.27% (inactive)
CCOC(=O)N1CCN(C(=O)C2CCN(c3ncnc4c3sc3cccc(F)c34)CC2)CC1 | 1.39% (inactive)
CCc1cc2c(N3CCN(c4nnc(CC)s4)CC3)ncnc2s1 | -3.38% (inactive)
C=CCn1cc(C(=O)NCc2ccc(Cl)cc2)c(=O)c2cc(S(=O)(=O)N(CC)CC)ccc21 | -0.53% (inactive)
C[C@@H]1CN([C@H](C)CO)S(=O)(=O)c2ccc(C#C[C@@H](C)O)cc2O[C@@H]1CN(C)Cc1ccc(-c2ccccc2)cc1 | -1.52% (inactive)
CCOc1ccc(S(=O)(=O)N2CCCCC2)cc1NC(=O)CN1CCCC1c1cccs1 (stereo not given) | -2.43% (inactive)
CCOC(=O)N1CCN(C(=O)C2CCCN(c3ncnc4c3sc3cccc(F)c34)C2)CC1 (stereo not given) | 0.85% (inactive)
Cc1cc(NC(=O)CSCC(=O)NC(C)c2ccccc2)no1 (stereo not given) | 0.79% (inactive)
CC(CCO)Nc1nc2c([nH]1)c(=O)n(C)c(=O)n2C (stereo not given) | -2.15% (inactive)
C#CCOCCOCCOCCNc1nc(N2CCN(C(=O)C(Cc3ccc(O)cc3)n3cc(C(N)CC(C)C)nn3)CC2)nc(N2CCN(C(=O)C(Cc3ccc(O)cc3)n3cc(C(N)C(C)CC)nn3)CC2)n1 (stereo not given) | -1.04% (inactive)
COC(=O)c1ccc(COC(=O)C2CCN(S(=O)(=O)c3c(Cl)cccc3Cl)CC2)o1 | 1.86% (inactive)
O=C(Nc1ccc(S(=O)(=O)Nc2ncccn2)cc1)c1cncc(Br)c1 | 0.85% (inactive)
O=c1c2c(nc3n1CCCCC3)sc1c(O)cccc12 | 0.41% (inactive)
O=C(c1cn(-c2ccccc2)nc1-c1cc2ccccc2oc1=O)N1CCOCC1 | -1.57% (inactive)
CCOc1ccc(-n2c(SCC(=O)NC3CCS(=O)(=O)C3)nnc2-c2cccnc2)cc1 (stereo not given) | -0.86% (inactive)
